From PubChem BioAssay AID1159580 (chemical genetic matrix, 2015)
Values joined by “and” are separate entries in the source; they are usually repeats but may differ in a detail not shown here. Identical values can stand only once. Out of some 5,500 compounds screened, about 2,000 (36%) were called active. About 18% were inconclusive and are not listed. Rule as the data show it: active = normalized growth mostly below about 0.91 (no sharp cut-off); inconclusive = no clear call, values can overlap the other calls; inactive = mostly above about 0.92. Some of the results follow.

Assay: chemical genetic growth profiling, strain panel (AID 1159580);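 also: tested at 20 µM; growth read once vehicle control cultures reached saturation at 30 °C; 1 = growth at the plate median or of vehicle wells; lower values mean less growth of the strain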
Conditions: S. cerevisiae deletion strains, growth OD

Measured: normalized growth

C=NC(C(=O)NC1C(=O)N2C1SC(C)(C)C2C(=O)O)c1ccccc1 (configuration not stated)
inactive: locus YAL013W, strain DEP1, active compounds read low 1.01 | locus YAL021C, strain ccr4, active compounds read low 0.991 | locus YAL026C, strain drs2, active compounds read low 0.994 | locus YAL030W, strain snc1, active compounds read low 1 | locus YBL061C, strain skt5, active compounds read low 1.02 | locus YBR009C, strain hhf1, active compounds read low 0.994 | locus YBR021W, strain FUR4, active compounds read low 0.999 | locus YBR023C, strain chs3, active compounds read low 0.995 | locus YBR171W, strain sec66, active compounds read low 1.02 | locus YBR229C, strain ROT2, active compounds read low 1 | locus YBR231C, strain swc5, active compounds read low 1.02 | locus YBR279W, strain paf1, active compounds read low 1 | locus YCL011C, strain gbp2, active compounds read low 0.989 | locus YCL016C, strain dcc1, active compounds read low 0.986 | locus YCL029C, strain bik1, active compounds read low 1.02 | locus YCL061C, strain MRC1, active compounds read low 0.991 | locus YCL069W, strain vba3, active compounds read low 1.01 | locus YCR088W, strain abp1, active compounds read low 1 | locus YDL005C, strain med2, active compounds read low 0.998 | locus YDL035C, strain GPR1, active compounds read low 1.01 | locus YDL040C, strain nat1, active compounds read low 1.01 | locus YDL074C, strain BRE1, active compounds read low 0.986 | locus YDL101C, strain DUN1, active compounds read low 1.01 | locus YDL134C, strain PPH21, active compounds read low 1.01 | locus YDL185W, strain tfp1, active compounds read low 1.01 | locus YDL192W, strain arf1, active compounds read low 1.01 | locus YDR001C, strain nth1, active compounds read low 0.989 | locus YDR069C, strain doa4, active compounds read low 1.03 | locus YDR101C, strain arx1, active compounds read low 1 | locus YDR137W, strain rgp1, active compounds read low 1.01 | locus YDR150W, strain NUM1, active compounds read low 1.01 | locus YDR159W, strain sac3, active compounds read low 1.07 | locus YDR162C, strain NBP2, active compounds read low 1.03 | locus YDR195W, strain ref2 1 | locus YDR297W, strain sur2, active compounds read low 1.03 | locus YDR318W, strain mcm21, active compounds read low 1.02 | locus YDR334W, strain swr1, active compounds read low 1 | locus YDR335W, strain msn5, active compounds read low 0.983 | locus YDR388W, active compounds read low 1 | locus YDR392W, strain spt3, active compounds read low 0.867 | locus YDR502C, strain sam2, active compounds read low 1.02 | locus YEL003W, strain gim4, active compounds read low 1 | locus YEL037C, strain rad23, active compounds read low 0.994 | locus YEL061C, strain CIN8 (second series), active compounds read low 0.995 | locus YEL061C, strain CIN8, active compounds read low 1 | locus YER015W, strain faa2, active compounds read low 0.978 | locus YER016W, strain bim1, active compounds read low 1.01 | locus YER110C, active compounds read low 1.01 | locus YER111C, strain swi4, active compounds read low 1 | locus YER155C, strain BEM2 (second series), active compounds read low 1.03 | locus YER155C, strain BEM2, active compounds read low 1 | locus YER167W, strain BCK2, active compounds read low 1.02 | locus YFR010W, strain ubp6, active compounds read low 0.993 | locus YGL078C, strain dbp3, active compounds read low 1 | locus YGL086W, strain mad1, active compounds read low 1.02 | locus YGL167C, strain pmr1, active compounds read low 0.992 | locus YGL173C, strain kem1, active compounds read low 1.01 | locus YGL227W, strain vid30, active compounds read low 0.996 | locus YGL240W, strain doc1, active compounds read low 1.04 | locus YGL248W, strain PDE1, active compounds read low 1.02 | locus YGL253W, strain hxk2, active compounds read low 1.01 | locus YGR078C, strain PAC10, active compounds read low 1.01 | locus YGR135W, strain pre9, active compounds read low 1.01 | locus YGR229C, strain SMI1, active compounds read low 0.977 | locus YGR252W, strain gcn5, active compounds read low 1.07 | locus YHR013C, strain ard1, active compounds read low 0.973 | locus YHR027C, strain rpn1, active compounds read low 0.992 | locus YHR030C, strain SLT2, active compounds read low 1.01 and 1 | locus YHR079C, strain IRE1 (second series), active compounds read low 1.01 | locus YHR079C, strain IRE1, active compounds read low 1 | locus YHR094C, strain hxt1, active compounds read low 1.01 | locus YHR129C, strain ARP1, active compounds read low 1.01 | locus YHR142W, strain chs7, active compounds read low 0.994 | locus YHR200W, strain rpn10, active compounds read low 1.03 | locus YIL066C, strain RNR3, active compounds read low 1.01 | locus YIL073C, strain SPO22, active compounds read low 1.07 | locus YIL125W, strain kgd1, active compounds read low 1.01 | locus YIR030C, strain dcg1, active compounds read low 1.02 | locus YJL092W, strain hpr5, active compounds read low 0.994 | locus YJL095W, strain BCK1 (second series), active compounds read low 1 | locus YJL095W, strain BCK1, active compounds read low 1.01 and 0.995 | locus YJL115W, strain asf1, active compounds read low 0.973 | locus YJL129C, strain trk1, active compounds read low 0.991 | locus YJL134W, strain LCB3, active compounds read low 1.01 | locus YJL154C, strain vps35, active compounds read low 1 | locus YJL164C, strain tpk1, active compounds read low 0.977 | locus YJL166W, strain qcr8, active compounds read low 1.02 | locus YJL168C, strain set2, active compounds read low 1.01 | locus YJL187C, strain SWE1 (second series), active compounds read low 1.01 | locus YJL187C, strain SWE1, active compounds read low 1.02 | locus YJR043C, strain POL32, active compounds read low 0.992 | locus YJR066W, strain TOR1, active compounds read low 0.988
